# Test results taken from PubChem BioAssay (EPA / NIEHS).
# Several values for one entry are separate records, joined by “and”; a condition that tells them apart may be missing. Identical values can stand only once. Inconclusive results are not listed. A structure can be active in one record and inactive in another. Activity calls are given as the source filed them. How the source made its calls: active means hit-call score of the fitted dose curve at least 0.9, where 1 is the maximum; inconclusive means response in the unintended direction; inactive means score below 0.9.
# Key:
# [1] = ArunA_Migration_hNP: ArunA Biomedical's Oris Neuroprogenitor (hNP) Cell Migration Assay (AID 2283754)
# Method in brief: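 Human H9-derived hNP1 neuroprogenitors on Matrigel with LIF/bFGF, plated around seeding stoppers for 16 h at 37C; stoppers removed at start of 72 h chemical exposure. Calcein-AM staining, fluorescence 494/517 nm in detection zone; loss-of-signal vs DMSO; cytochalasin D control.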
# [2] = ArunA_Migration_hNC: ArunA Biomedical's Oris Neural Crest (hNC) Cell Migration Assay (AID 2283755)
# Method in brief: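 Human H9-derived neural crest stem cells, 60,000/well on Matrigel, 16 h at 37C, then 72 h chemical exposure after seeding-stopper removal. Migration into detection zone read as calcein-AM fluorescence (ex494/em517), relative to DMSO.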
# [3] = ArunA_NOG_NucleusCount: ArunA Biomedical's Neurite Outgrowth (NOG) Assay for Nucleus Count (AID 2283756)
# Method in brief: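 Human H9-derived differentiated neurons were exposed for 48 h right after seeding. Hoechst-stained nuclei gated by size and intensity were counted by automated high-content imaging as viable neurons. Loss of signal vs DMSO.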
# [4] = ArunA_NOG_NeuritesPerNeuron: ArunA Biomedical's Neurite Outgrowth (NOG) Assay for Neurites Per Neuron (AID 2283758)
# Method in brief: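 Differentiated human H9-derived neurons exposed to chemicals for 48 h from seeding, then stained with Hoechst and βIII-tubulin/DyLight 488. Automated imaging counted neurites (processes >10 um) per valid neuron; loss of signal versus DMSO scored.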
# [5] = ArunA_NOG_BranchPointsPerNeurite: ArunA Biomedical's Neurite Outgrowth (NOG) Assay for Branch Points Per Neurite (AID 2283759)
# Method in brief: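 Automated image analysis traced neurites (processes >10 um) from valid cell bodies after Hoechst and βIII-tubulin staining. hNN cells from H9 embryonic stem cells, 48 h exposure. Fitted bidirectionally against DMSO.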
# [6] = target: Luciferin 4-monooxygenase (Photinus pyralis) (UniProt P08659); experiment: CCTE_Simmons_QuantiLum_inhib_2: CCTE's Firefly Luciferase Inhibition Assay, Simmons Lab (AID 2283767)
# Method in brief: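 Counter-screen for nonspecific enzyme inhibition: purified firefly luciferase incubated 30 min at 37C with chemicals up to 87.5 uM final, then luminescence measured after luciferin/dATP injection; activity fitted against DMSO baseline.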
# [7] = system: chicken Androgen Receptor (AR), gene 422165; experiment: ATG_chAR_XSP1: Attagene TRANS-FACTORIAL Multi-Species (XSP1) HepG2 Assay for chicken Androgen Receptor (AR) (AID 2283768)
# Method in brief: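 HepG2 cells transiently transfected with multiplexed GAL4-UAS reporter units expressing chimeric chicken AR-Gal4; 3 nM 6-alpha-fluorotestosterone for partial AR stimulation; 24 h after dosing, reporter mRNA by RT-PCR and capillary electrophoresis, gain-of-signal versus DMSO.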
# [8] = system: zebrafish Estrogen Receptor (ESR2B), gene 317733; experiment: ATG_zfER2b_XSP1: Attagene TRANS-FACTORIAL Multi-Species (XSP1) HepG2 Assay for zebrafish Estrogen Receptor (ESR2B) (AID 2283773)
# Method in brief: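 HepG2 cells transiently transfected with multiple GAL4-UAS reporter units expressing chimeric zebrafish ER2b-Gal4; 24 h chemical exposure with 3 nM 6-alpha-fluorotestosterone present. Reporter mRNA measured by RT-PCR and capillary electrophoresis; gain of signal fitted versus DMSO.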
# [9] = system: frog Estrogen Receptor (ESR2), gene 100174814; experiment: ATG_frER2_XSP1: Attagene TRANS-FACTORIAL Multi-Species (XSP1) HepG2 Assay for frog Estrogen Receptor (ESR2) (AID 2283774)
# Method in brief: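 HepG2 cells transiently transfected with GAL4-UAS multiplexed reporter units expressing chimeric NR-Gal4 proteins; reporter mRNA measured 24 h after dosing by RT-PCR, FAM labeling, HpaI digestion and capillary electrophoresis. Gain-of-signal relative to DMSO; 3 nM 6-alpha-fluorotestosterone present.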
# [10] = ACEA_AR_agonist_AUC_viability: ACEA Biosciences xCELLigence Real-Time Cell Analysis on Androgen Receptor Agonism for Viability (AID 2283775);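 on AC50: viability read 80 hours after compound addition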
# Method in brief: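 Read-out is area under the impedance curve at 80 h post-dose in 22Rv1 cells, with DMSO as baseline and signal loss taken as reduced viability. Compounds ran in duplicate from 100 uM final.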
# [11] = ACEA_AR_antagonist_AUC_viability: ACEA Biosciences xCELLigence Real-Time Cell Analysis on Androgen Receptor Antagonism for Viability (AID 2283776);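 further: area under impedance growth curve at 80 h after dosing as viability; hits lower the growth signal relative to DMSO meaning cytotoxicity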
# Method in brief: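 22Rv1 human prostate cancer cells were seeded on electrode plates, monitored overnight, then exposed to eight 1:4 dilutions from 100 uM final. Impedance-based growth kinetics at 80 h gave an AUC viability endpoint normalized to DMSO.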
# [12] = system: frog Estrogen Receptor (ESR1), gene 398734; experiment: ATG_frER1_XSP1: Attagene TRANS-FACTORIAL Multi-Species (XSP1) HepG2 Assay for frog Estrogen Receptor (ESR1) (AID 2283777)
# Method in brief: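 Read-out: fluorescent reporter mRNA via RT-PCR, HpaI digestion and capillary electrophoresis, after 24 h chemical exposure of transiently transfected human HepG2 cells expressing exogenous NR-Gal4 chimeras. DMSO served as baseline for positive-direction fitting.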
# [13] = ACEA_ER_AUC_viability: ACEA Biosciences xCELLigence Real-Time Cell Analysis on Estrogen Receptor Agonism for Viability (AID 2283782);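 further: continuous compound exposure with impedance area under curve over 80 h; hit means loss of impedance signal meaning reduced cell growth or viability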
# Method in brief: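 T-47D human breast cells in phenol red-free RPMI1640 with 10% charcoal-stripped FBS were dosed with an 8-point 1:4 dilution series from 100 uM top final concentration, in duplicate. Impedance-based growth was followed for 80 h; AUC analysed versus DMSO.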
# [14] = system: zebrafish Androgen Receptor (AR), gene 100005148; experiment: ATG_zfAR_XSP1: Attagene TRANS-FACTORIAL Multi-Species (XSP1) HepG2 Assay for zebrafish Androgen Receptor (AR) (AID 2283771)
# Method in brief: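 HepG2 cells were transiently transfected with a zebrafish AR-GAL4 reporter system and partially stimulated with 3 nM 6-alpha-fluorotestosterone. Reporter mRNA was measured after 24 h dosing by RT-PCR with capillary electrophoresis, and gain-of-signal was fitted relative to DMSO.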
# [15] = target: zebrafish Estrogen Receptor (ESR1), esr1 (gene 259252) (UniProt P57717); experiment: ATG_zfER1_XSP1: Attagene TRANS-FACTORIAL Multi-Species (XSP1) HepG2 Assay for zebrafish Estrogen Receptor (ESR1) (AID 2283772)
# Method in brief: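 Transfect HepG2 with GAL4-UAS multi-reporter constructs; treat 24 h (medium carries 3 nM 6-alpha-fluorotestosterone); extract RNA, reverse-transcribe, PCR-amplify, FAM-label, digest with HpaI; resolve by capillary electrophoresis and compare against DMSO baseline.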
# [16] = system: zebrafish Estrogen Receptor (ESR2A), gene 317734; experiment: ATG_zfER2a_XSP1: Attagene TRANS-FACTORIAL Multi-Species (XSP1) HepG2 Assay for zebrafish Estrogen Receptor (ESR2A) (AID 2283778)
# Method in brief: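 HepG2 cells transiently transfected with multiplexed GAL4-UAS reporter units and chimeric NR-GAL4 receptors; 24 h compound exposure with 3 nM 6-alpha-fluorotestosterone present. Reporter mRNA quantified by RT-PCR and capillary electrophoresis, gain-of-signal fitted relative to DMSO.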
# [17] = target: chicken Estrogen Receptor (ESR1), ESR1 (gene 396099) (UniProt P06212); experiment: ATG_chERa_XSP1: Attagene TRANS-FACTORIAL Multi-Species (XSP1) HepG2 Assay for chicken Estrogen Receptor (ESR1) (AID 2283779)
# Method in brief: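 HepG2 cells transiently transfected with multiplexed GAL4-UAS reporter units expressing chimeric NR-Gal4 proteins; 3 nM 6-alpha-fluorotestosterone present. Reporter mRNA measured 24 h after dosing by RT-PCR, FAM labelling, HpaI digest and capillary electrophoresis; gain of signal versus DMSO.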
# [18] = system: turtle Estrogen Receptor (ESR1), gene 101933533; experiment: ATG_trERa_XSP1: Attagene TRANS-FACTORIAL Multi-Species (XSP1) HepG2 Assay for turtle Estrogen Receptor (ESR1) (AID 2283781)
# Method in brief: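 HepG2 cells transiently transfected with GAL4-UAS reporter units and chimeric NR-Gal4 constructs, dosed for 24 h with 3 nM 6-alpha-fluorotestosterone present. Reporter mRNA was quantified by RT-PCR, fluorescent labelling and capillary electrophoresis, with gain of signal fitted relative to DMSO.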
# [19] = target: Estrogen receptor (Homo sapiens) (UniProt P03372); experiment: ATG_hERa_XSP1: Attagene TRANS-FACTORIAL Multi-Species (XSP1) HepG2 Assay for human Estrogen Receptor (ESR1) (AID 2283780)
# Method in brief: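 HepG2 cells transiently transfected with GAL4-UAS reporter units and chimeric NR-Gal4 constructs; 24 h after dosing, reporter mRNA quantified by RT-PCR and capillary electrophoresis. Medium contained 3 nM 6-alpha-fluorotestosterone; activity fitted as gain-of-signal versus DMSO.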
# AR (gene 367) = AR (gene 367) (UniProt P10275); experiment: ACEA_AR_agonist_80hr: ACEA Biosciences xCELLigence Real-Time Cell Analysis on Androgen Receptor Agonism for Proliferation (AID 2283783);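 further: hits increase impedance growth signal above DMSO baseline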
# Method in brief: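 22Rv1 human prostate cancer cells were seeded after preconditioning in assay medium and monitored overnight, then dosed in an eight-point 1:4 dilution series from 100 uM (≤0.5% DMSO). Impedance-based growth was read at 80 h, gain-of-signal versus DMSO.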
# chicken Estrogen Receptor (ESR1), ESR1 (gene 396099), sequence (P06212 whole entry, looked up, the tested form may be a part): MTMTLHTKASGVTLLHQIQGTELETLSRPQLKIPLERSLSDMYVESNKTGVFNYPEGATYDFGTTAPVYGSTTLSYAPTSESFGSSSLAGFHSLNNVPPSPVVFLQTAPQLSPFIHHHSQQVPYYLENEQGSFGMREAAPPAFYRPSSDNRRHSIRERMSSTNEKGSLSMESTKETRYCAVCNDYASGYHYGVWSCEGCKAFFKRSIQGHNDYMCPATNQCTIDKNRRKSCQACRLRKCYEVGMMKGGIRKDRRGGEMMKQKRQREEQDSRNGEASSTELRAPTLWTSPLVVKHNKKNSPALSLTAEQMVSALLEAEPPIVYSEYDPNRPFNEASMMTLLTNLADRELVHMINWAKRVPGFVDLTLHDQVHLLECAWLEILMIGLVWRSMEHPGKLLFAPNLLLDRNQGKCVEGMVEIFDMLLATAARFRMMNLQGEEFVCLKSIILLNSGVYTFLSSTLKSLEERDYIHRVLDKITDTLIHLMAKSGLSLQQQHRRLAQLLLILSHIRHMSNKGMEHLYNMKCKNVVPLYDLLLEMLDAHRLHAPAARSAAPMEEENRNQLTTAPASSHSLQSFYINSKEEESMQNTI
# Luciferin 4-monooxygenase (Photinus pyralis), sequence (P08659 whole entry, looked up): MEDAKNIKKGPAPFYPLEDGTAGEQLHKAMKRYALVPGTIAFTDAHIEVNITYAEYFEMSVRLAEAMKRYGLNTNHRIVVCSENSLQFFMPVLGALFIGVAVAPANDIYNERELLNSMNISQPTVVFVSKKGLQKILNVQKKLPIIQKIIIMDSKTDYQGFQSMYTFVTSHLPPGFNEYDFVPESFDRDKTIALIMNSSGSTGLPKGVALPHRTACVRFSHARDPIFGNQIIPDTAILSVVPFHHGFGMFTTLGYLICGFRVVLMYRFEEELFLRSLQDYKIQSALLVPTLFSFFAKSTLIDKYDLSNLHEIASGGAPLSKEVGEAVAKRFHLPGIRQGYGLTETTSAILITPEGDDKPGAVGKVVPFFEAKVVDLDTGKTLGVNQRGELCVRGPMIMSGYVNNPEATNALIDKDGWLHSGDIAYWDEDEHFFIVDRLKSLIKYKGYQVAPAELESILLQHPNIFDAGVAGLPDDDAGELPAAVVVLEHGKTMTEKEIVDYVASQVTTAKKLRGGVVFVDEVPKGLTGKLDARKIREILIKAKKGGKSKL
# zebrafish Estrogen Receptor (ESR1), esr1 (gene 259252), sequence (P57717 whole entry, looked up, the tested form may be a part): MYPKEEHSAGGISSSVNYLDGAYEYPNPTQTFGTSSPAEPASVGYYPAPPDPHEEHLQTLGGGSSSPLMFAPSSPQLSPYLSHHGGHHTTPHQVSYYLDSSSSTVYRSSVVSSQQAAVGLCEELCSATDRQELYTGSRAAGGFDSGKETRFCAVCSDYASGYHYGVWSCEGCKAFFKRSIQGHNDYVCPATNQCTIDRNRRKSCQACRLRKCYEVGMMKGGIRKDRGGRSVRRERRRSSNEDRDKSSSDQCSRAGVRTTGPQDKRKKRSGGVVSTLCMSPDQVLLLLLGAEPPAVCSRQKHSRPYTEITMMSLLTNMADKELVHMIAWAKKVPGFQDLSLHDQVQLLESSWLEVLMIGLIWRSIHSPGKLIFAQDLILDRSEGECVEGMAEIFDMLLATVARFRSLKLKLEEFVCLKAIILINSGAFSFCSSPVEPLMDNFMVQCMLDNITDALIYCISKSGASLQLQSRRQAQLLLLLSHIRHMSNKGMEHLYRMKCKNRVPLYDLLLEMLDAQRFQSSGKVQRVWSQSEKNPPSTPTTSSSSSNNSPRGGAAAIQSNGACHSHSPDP
# Estrogen receptor (Homo sapiens), sequence (P03372 whole entry, looked up, the tested form may be a part): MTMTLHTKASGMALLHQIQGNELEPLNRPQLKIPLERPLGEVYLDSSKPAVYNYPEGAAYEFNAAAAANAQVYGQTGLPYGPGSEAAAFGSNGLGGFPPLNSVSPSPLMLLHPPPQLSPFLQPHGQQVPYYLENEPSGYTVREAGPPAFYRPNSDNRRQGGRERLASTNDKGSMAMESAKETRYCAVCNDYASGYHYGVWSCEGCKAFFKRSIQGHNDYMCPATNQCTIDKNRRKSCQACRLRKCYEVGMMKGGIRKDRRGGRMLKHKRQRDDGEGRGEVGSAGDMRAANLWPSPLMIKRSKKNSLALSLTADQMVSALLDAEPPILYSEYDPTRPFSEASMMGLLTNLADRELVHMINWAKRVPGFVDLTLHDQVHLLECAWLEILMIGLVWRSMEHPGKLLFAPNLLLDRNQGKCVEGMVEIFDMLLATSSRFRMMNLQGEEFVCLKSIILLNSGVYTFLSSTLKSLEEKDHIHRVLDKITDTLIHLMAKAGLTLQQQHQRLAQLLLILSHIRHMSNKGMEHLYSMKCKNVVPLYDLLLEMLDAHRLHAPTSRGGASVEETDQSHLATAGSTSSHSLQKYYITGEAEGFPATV
# AR (gene 367), sequence (P10275 whole entry, looked up): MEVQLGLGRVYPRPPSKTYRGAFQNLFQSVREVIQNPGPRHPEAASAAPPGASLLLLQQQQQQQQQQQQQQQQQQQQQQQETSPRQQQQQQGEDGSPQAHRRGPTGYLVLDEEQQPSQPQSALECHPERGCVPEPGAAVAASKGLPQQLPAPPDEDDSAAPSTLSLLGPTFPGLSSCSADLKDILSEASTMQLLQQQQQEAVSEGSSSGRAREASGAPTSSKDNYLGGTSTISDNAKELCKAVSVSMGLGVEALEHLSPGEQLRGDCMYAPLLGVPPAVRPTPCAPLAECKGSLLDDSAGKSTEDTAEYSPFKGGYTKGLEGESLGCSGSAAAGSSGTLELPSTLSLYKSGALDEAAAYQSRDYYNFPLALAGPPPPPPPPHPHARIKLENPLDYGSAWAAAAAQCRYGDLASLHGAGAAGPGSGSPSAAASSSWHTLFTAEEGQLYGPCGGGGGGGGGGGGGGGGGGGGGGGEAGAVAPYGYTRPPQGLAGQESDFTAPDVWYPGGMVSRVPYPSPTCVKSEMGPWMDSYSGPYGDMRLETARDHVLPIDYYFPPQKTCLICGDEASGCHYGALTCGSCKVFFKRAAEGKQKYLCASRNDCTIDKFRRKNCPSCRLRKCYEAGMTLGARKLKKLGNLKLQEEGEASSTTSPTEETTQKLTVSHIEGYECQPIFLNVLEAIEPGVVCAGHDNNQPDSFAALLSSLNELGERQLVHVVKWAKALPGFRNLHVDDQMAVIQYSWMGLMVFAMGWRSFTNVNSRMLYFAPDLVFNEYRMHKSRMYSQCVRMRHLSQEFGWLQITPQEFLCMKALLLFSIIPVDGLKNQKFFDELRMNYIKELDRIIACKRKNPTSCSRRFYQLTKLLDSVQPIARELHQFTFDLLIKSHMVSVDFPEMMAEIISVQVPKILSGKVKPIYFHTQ
compound,measurement,setting,value
O=S(=O)(O)C(F)(F)C(F)(F)C(F)(F)C(F)(F)C(F)(F)C(F)(F)C(F)(F)C(F)(F)F,outcome,[1],inactive
same,outcome,[2],inactive
same,AC50,[3],0.649 µM (active)
same,AC50,[4],1.02 µM (active)
same,outcome,[5],inactive
same,outcome,[6],inactive
same,AC50,[7],148 µM (active)
same,outcome,[8],inactive
same,AC50,[9],49.8 µM (active)
same,AC50,[10],50 µM (active)
same,outcome,[10],inactive
same,AC50,[11],31.4 µM (active) and 67.5 µM (active)
same,AC50,[12],84 µM (active)
same,AC50,[13],80 µM (active)
same,outcome,[13],inactive
CNC(=O)/C=C(\C)OP(=O)(OC)OC,outcome,[6],inactive
same,outcome,[11],inactive
Oc1cc(Cl)ccc1Oc1ccc(Cl)cc1Cl,outcome,[1],inactive
same,outcome,[2],inactive
same,outcome,[3],inactive
same,outcome,[4],inactive
same,outcome,[5],inactive
same,outcome,[6],inactive
same,outcome,[14],inactive
same,outcome,[15],inactive
same,AC50,[9],7.05 µM (active)
same,AC50,[10],17.3 µM (active)
same,AC50,[11],12.9 µM (active)
same,outcome,[12],inactive
same,AC50,[16],4.96 µM (active)
same,outcome,[17],inactive
same,AC50,[18],5.85 µM (active)
same,AC50,[13],21.9 µM (active) [middle of 6 runs]
COP(=O)(OC)OC=C(Cl)Cl,outcome,[6],inactive
same,outcome,[11],inactive
O=C(Nc1ccccc1)Nc1cnns1,outcome,[6],inactive
same,AC50,[10],28.6 µM (active)
same,AC50,[11],50 µM (active)
same,outcome,[13],inactive
O=C1c2ccccc2C(=O)N1SC(Cl)(Cl)Cl,outcome,[6],inactive
same,AC50,[10],8.53 µM (active)
same,AC50,[11],19.2 µM (active)
same,outcome,[13],inactive
CCC(C)Nc1c([N+](=O)[O-])cc(C(C)(C)C)cc1[N+](=O)[O-] (stereo not drawn),outcome,[2],inactive
same,outcome,[3],inactive
same,outcome,[5],inactive
same,outcome,[10],inactive
same,AC50,[11],36.6 µM (active)
same,outcome,[13],inactive
CCCN(CCC)c1c([N+](=O)[O-])cc(C(F)(F)F)cc1[N+](=O)[O-],AC50,[7],47.9 µM (active)
same,outcome,[15],inactive
same,AC50,[8],44.3 µM (active)
same,AC50,[9],33.1 µM (active)
same,AC50,[10],80.7 µM (active)
same,AC50,[11],50 µM (active)
same,AC50,[12],7.74 µM (active)
same,AC50,[17],27.2 µM (active)
same,outcome,[19],inactive
same,AC50,[18],27.9 µM (active)
same,outcome,AR (gene 367),inactive
O=C(NC(=O)c1c(F)cccc1F)Nc1ccc(OC(F)(F)C(F)OC(F)(F)F)c(Cl)c1 (stereo not drawn),outcome,[10],inactive
same,outcome,[11],inactive
N#CN,outcome,[6],inactive
same,outcome,[10],inactive
same,outcome,[11],inactive
same,outcome,[13],inactive
COP(=S)(OC)Oc1ccc(SC)c(C)c1,outcome,[6],inactive
same,outcome,[15],inactive
same,AC50,[8],66.9 µM (active)
same,AC50,[9],11.8 µM (active)
same,outcome,[10],inactive
same,AC50,[11],33.5 µM (active)
same,AC50,[12],5.04 µM (active)
same,AC50,[16],45.9 µM (active)
same,AC50,[17],25.6 µM (active)
same,AC50,[19],26.5 µM (active)
same,AC50,[18],26.6 µM (active)
same,outcome,[13],inactive
